Assay outcomes: PubChem, National Center for Advancing Translational Sciences (NCATS)
PLK1 PBD block: inhibitors of human PLK1 polo-box domain binding | P53350 | Plk1 PBD binding of FITC phosphopeptide, fluorescence polarization | Potency, µM, without a hit: max response, negative = inhibition, actives largely listed as inhibitors | 360,000 compounds, 2.8% hits; further: series mostly up to about 57 µM; on the % scale 0 is the no-effect control and ±100 the full control effect; nearly all actives have a fitted effect of over 65% in size
Sfp inh: inhibitors of Bacillus subtilis Sfp phosphopantetheinyl transferase; Q9F4F7; Biochemical Sfp PPTase activity, qHTS; Potency, µM, for inactives: largest response in the series, negative = inhibition, hits mostly inhibitors; 310,000 compounds, 3.5% hits;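 further: the enzyme is Sfp with the accession as filed and its product quenches rhodamine fluorescence; 0% = enzyme reaction without inhibitor and -100% = no enzyme wells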
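Reaction rates are the 30-min fluorescence difference (ex 525, em 598 nm) in wells containing 15 nM Sfp, 5 uM rhodamine-CoA and 12.5 uM BHQ-2-YbbR at pH 7.6 with 10 mM MgCl2.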
BAZ2B inh: inhibitors of human BAZ2B bromodomain; AlphaScreen BAZ2B-H3K14Ac peptide displacement; 360,000 compounds, 4.4% hits; Q9UIF8; AID 504333; Potency, µM (doses to about 114 µM), for the others: top-dose activity change, negative = inhibition, actives largely listed as inhibitors; further: on the % scale 0 is the no-effect control and ±100 the full control effect; nearly all actives have a fitted effect of over 60% in size
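BAZ2B 50 nM plus b-H3(5-23)K14Ac 50 nM, PBS pH 7.4/0.01% Tween-20, 30 min RT; compound added (max 110 uM), 30 min RT; streptavidin donor/Ni-chelate acceptor beads 10 ug/mL final, 20 min dark; AlphaScreen read.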
JMJD2A Tudor: JMJD2A Tudor domain (human) inhibition | O75164 | AlphaScreen JMJD2A-Tudor / H3K4me3 peptide binding | Potency, µM (top dose mostly 114 µM), for inactives: at the highest dose activity change, negative = inhibition, usual class: inhibitors | 390,000 compounds, 4.4% hits; further: on the % scale 0 is the no-effect control and ±100 the full control effect; nearly all actives have a fitted effect of over 50% in size
Target sequence (O75164 whole entry, looked up, the tested form may be a part): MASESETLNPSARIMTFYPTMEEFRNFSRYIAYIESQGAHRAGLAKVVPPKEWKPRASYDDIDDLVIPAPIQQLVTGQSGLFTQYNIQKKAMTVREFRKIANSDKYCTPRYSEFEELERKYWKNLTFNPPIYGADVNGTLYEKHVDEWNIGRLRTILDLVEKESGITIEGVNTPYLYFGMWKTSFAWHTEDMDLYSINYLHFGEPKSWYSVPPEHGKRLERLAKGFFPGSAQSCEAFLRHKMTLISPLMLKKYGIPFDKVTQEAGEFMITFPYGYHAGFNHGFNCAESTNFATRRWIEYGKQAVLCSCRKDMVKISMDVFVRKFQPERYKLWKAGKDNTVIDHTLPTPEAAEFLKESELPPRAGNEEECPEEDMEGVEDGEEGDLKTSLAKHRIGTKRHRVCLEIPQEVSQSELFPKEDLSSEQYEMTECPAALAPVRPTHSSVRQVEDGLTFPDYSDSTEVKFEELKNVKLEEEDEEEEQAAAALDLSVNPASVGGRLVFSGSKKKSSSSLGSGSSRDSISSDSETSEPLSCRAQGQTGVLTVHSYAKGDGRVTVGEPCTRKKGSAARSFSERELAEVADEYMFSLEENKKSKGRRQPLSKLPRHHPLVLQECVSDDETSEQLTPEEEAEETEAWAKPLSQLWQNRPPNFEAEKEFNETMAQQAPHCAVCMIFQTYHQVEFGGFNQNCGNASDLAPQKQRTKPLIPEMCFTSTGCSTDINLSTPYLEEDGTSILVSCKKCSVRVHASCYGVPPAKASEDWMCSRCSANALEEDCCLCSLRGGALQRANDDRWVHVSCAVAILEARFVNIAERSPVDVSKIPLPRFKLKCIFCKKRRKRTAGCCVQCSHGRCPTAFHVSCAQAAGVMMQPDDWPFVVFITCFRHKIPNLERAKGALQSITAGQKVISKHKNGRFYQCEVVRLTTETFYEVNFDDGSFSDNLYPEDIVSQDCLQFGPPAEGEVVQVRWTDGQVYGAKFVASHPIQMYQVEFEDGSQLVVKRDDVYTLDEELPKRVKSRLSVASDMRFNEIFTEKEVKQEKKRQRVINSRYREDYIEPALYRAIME
HP1b binding inh: blocks HP1-beta chromodomain binding to methylated histone tails; AID 540317; P83916; AlphaScreen HP1-beta / biotin-H3K9me3 peptide binding; Potency, µM (doses to about 114 µM), for the others: at the top dose activity change, negative = inhibition, most hits filed as inhibitors; 390,000 compounds, 0.56% hits; further: nearly all actives have a fitted effect of over 70% in size
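HP1-beta protein (50 nM final) preincubated 30 min at room temperature with biotinylated H3(1-18)K9me3 peptide (50 nM) in PBS pH 7.4, 0.01% Tween-20, then compound added for 30 min. AlphaScreen streptavidin donor/nickel chelate acceptor beads (10 ug/mL final), 30 min dark, luminescence read.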
G9a inh: inhibitors of human histone lysine methyltransferase G9a | Q96KQ7 | G9a H3K9 monomethylation, AlphaScreen, 2 h | Potency, µM (top dose mostly 102 µM), for the others: at the top dose activity, negative = inhibition, most hits filed as inhibitors | 350,000 compounds, 8.8% hits; further: on the % scale 0 is the no-effect control and ±100 the full control effect; nearly all actives have a fitted effect of over 75% in size
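Readings reflect AlphaScreen signal from monomethyl-H3K9 antibody detection. HMT at 20 nM; substrate b-H3K9 500 nM; cofactor SAM 20 uM; 2 h RT reaction; compounds tested as titrations in qHTS with 15 min preincubation.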
* = called active by the depositor; [ ] = dose if it differs, or a comment. The list is not random: actives were taken first. Their share in the collection is about 12%. The call rests on the fitted dose curve; in most records, active means well fitted curve in the direction sought with a large enough effect; inconclusive means small, poorly fitted or top-dose-only effect, or another doubt; inactive means no such curve, though single readings can be large; an effect the other way counts as inactive or inconclusive. Potency means the concentration at half of the fitted maximal effect.

What do the screens show for `COC(=O)c1c(-c2cccs2)csc1NC(=O)c1cccc(Cl)c1`?
BAZ2B inh: 19.0%; JMJD2A Tudor: 51.0%; HP1b binding inh: 29.9%; G9a inh: inconclusive

Results for Cc1ccc(C)c(NC(=O)c2cc(S(=O)(=O)N3CCCc4ccccc43)ccc2F)c1 ?
BAZ2B inh: 8.0%; JMJD2A Tudor: -15.3%; HP1b binding inh: 27.7%; G9a inh: 0.2%[59 µM]

What do the screens show for `CCOC(=O)c1c(CN2CCN(C)CC2)oc2ccc(O)cc12`?
PLK1 PBD block: 0.7%; Sfp inh: 0.1%; BAZ2B inh: inconclusive; JMJD2A Tudor: -19.8%; HP1b binding inh: 30.6%; G9a inh: 50.1µM*

How did COc1ccccc1NC(=O)c1sc2nc(N3CCOCC3)c3c(c2c1N)CCCC3 do in these assays?
PLK1 PBD block: -7.2%; Sfp inh: 2.6%; BAZ2B inh: -7.4%; JMJD2A Tudor: -9.7%; HP1b binding inh: 20.6%; G9a inh: 23.0%

What do the screens show for `CCc1ccc(NC(=O)Cn2cnc3sc(C)c(S(=O)(=O)N4CCC(C)CC4)c3c2=O)cc1`?
BAZ2B inh: 3.2%; JMJD2A Tudor: -4.8%; HP1b binding inh: 23.4%; G9a inh: -18.0%[59 µM]

How did COC(=O)c1ccc(NC(=O)c2ccc[n+]([O-])c2)cc1 do in these assays?
PLK1 PBD block: 0.4%; Sfp inh: 21.8%; BAZ2B inh: 6.6%; JMJD2A Tudor: 0.3%; HP1b binding inh: 22.4%; G9a inh: -21.6%

What do the screens show for `CCOn1c(=O)c(-c2cccs2)[n+]([O-])c2ccccc21`?
PLK1 PBD block: inconclusive; Sfp inh: -6.9%; BAZ2B inh: -1.0%; JMJD2A Tudor: -6.3%; HP1b binding inh: 26.5%; G9a inh: 9.4%[59 µM]

How did COCCN1C(=O)C(=O)/C(=C(/O)c2ccc(S(=O)(=O)N3CCCCC3)cc2)C1c1ccc(OC)cc1 (stereo unspecified) do in these assays?
PLK1 PBD block: -18.5%; Sfp inh: -0.3%; BAZ2B inh: -3.9%[57.1 µM]; JMJD2A Tudor: -30.4%; HP1b binding inh: 47.8%; G9a inh: 70.8µM*

Results for S=C(Nc1ccc2c(c1)OCCO2)Nc1ccc2c(c1)OCO2 ?
PLK1 PBD block: -10.0%; Sfp inh: -12.8%; BAZ2B inh: inconclusive; JMJD2A Tudor: -28.6%; HP1b binding inh: -1.3%; G9a inh: 50.1µM*

How did CC(=O)Nc1ccc(S(=O)(=O)NCC(=O)OC(C)c2ccccc2Cl)cc1 (stereo unspecified) do in these assays?
PLK1 PBD block: -0.6%; Sfp inh: -10.3%; BAZ2B inh: -21.8%; JMJD2A Tudor: -9.5%; HP1b binding inh: 2.9%; G9a inh: 3.2%[59 µM]

What do the screens show for `COc1ccc(OCc2n[nH]c(=S)o2)cc1`?
PLK1 PBD block: inconclusive; Sfp inh: -21.0%; BAZ2B inh: -27.9%; JMJD2A Tudor: inconclusive; HP1b binding inh: 2.8%; G9a inh: inconclusive

How did COCc1[nH]c(=S)c(C#N)cc1C(=O)OC do in these assays?
PLK1 PBD block: inconclusive; Sfp inh: 8.91µM*; BAZ2B inh: -7.6%; JMJD2A Tudor: 22.4µM*; HP1b binding inh: inconclusive; G9a inh: -137.3%[59 µM]

How did CC1(C)OC(C(O)(c2cc(C(F)(F)F)cc(C(F)(F)F)c2)c2cc(C(F)(F)F)cc(C(F)(F)F)c2)C(C(O)(c2cc(C(F)(F)F)cc(C(F)(F)F)c2)c2cc(C(F)(F)F)cc(C(F)(F)F)c2)O1 (stereo unspecified) do in these assays?
Sfp inh: 28.7%

What do the screens show for `O=Cc1ccc(Sc2nnc(-c3ccccc3)o2)c([N+](=O)[O-])c1`?
PLK1 PBD block: inconclusive; Sfp inh: -2.2%; BAZ2B inh: 44.7µM*; JMJD2A Tudor: inconclusive; HP1b binding inh: -29.6%; G9a inh: 39.8µM*

Results for O=C(NCCc1ccccc1)C1CCN(Cc2ccccc2F)CC1 ?
PLK1 PBD block: -10.8%; Sfp inh: 0.9%; BAZ2B inh: 56.2µM*; JMJD2A Tudor: 2.51µM*; HP1b binding inh: 25.1µM*; G9a inh: 7.94µM*

How did COc1ccccc1S(=O)Cc1ccc(C(=O)NC2CCCC2)o1 (stereo unspecified) do in these assays?
PLK1 PBD block: -26.3%; Sfp inh: -20.9%; BAZ2B inh: 11.4%; JMJD2A Tudor: -11.0%; HP1b binding inh: 54.9%; G9a inh: 28.2µM*
